Experimental data as given in paper PMC10668032, “Altered binding affinity of SIX1-Q177R correlates with enhanced WNT5A and WNT pathway effector expression in Wilms tumor”.
Over roughly 33,000 sequences, “e-score” has its median near -0.053; the highest 2% begin near 0.38. This is one part of a sample in which the highest values are shown more often than they occur.

What follows are sequences tested against T1, SIX1 homeodomain (reference allele) (human, UniProt Q15475 108-198) (assay: universal protein binding microarray; Universal all-10-mer PBM (8x60K, AMADID 030236), 300 nM GST-tagged protein, Alexa Fluor 488 anti-GST; buffer, salt, pH and temperature not stated (as in Berger); high values mean tight binding). Conditions: protein: ivt; tags: N-terminal GST; dsDNA, one strand shown.
T1 sequence: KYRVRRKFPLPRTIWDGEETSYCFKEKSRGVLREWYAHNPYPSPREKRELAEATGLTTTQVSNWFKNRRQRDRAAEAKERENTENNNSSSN
Summary of the method: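 After in vitro transcription/translation, GST-tagged homeodomains were quantified against a recombinant GST standard curve by anti-GST western blot. They were then placed in duplicate at 300 nM final concentration on universal 'all 10-mer' protein binding microarrays of 8×60K format.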
In the case of GAATCCCA, the binding signal is reported as 0.165 ± 0.0648 E-score. CAGGTAGA showed a binding signal of 0.15 ± 0.00481 E-score. Work on CGATATAC yielded a binding signal of 0.405 ± 0.0197 E-score. With TCTATACA the binding signal was 0.243 ± 0.0131 E-score. GATTACAC was tested, and the binding signal was 0.164 ± 0.0334 E-score. CGGTGTCA was tested, and the binding signal was 0.471 ± 0.00725 E-score. In the case of ATGATACA, the binding signal is reported as 0.449 ± 0.0144 E-score. Work on ACACCCGA yielded a binding signal of 0.294 ± 0.0236 E-score. In the case of CATCGGGA, the binding signal is reported as 0.164 ± 0.0507 E-score. AGGATCCT gave a binding signal of 0.385 ± 0.0102 E-score. In the case of AATACCCG, the binding signal is reported as 0.293 ± 0.0206 E-score. ACTAATCC gave a binding signal of 0.228 ± 0.027 E-score. AGATACAT showed a binding signal of 0.329 ± 0.00303 E-score. In the case of CGTATCAC, the binding signal is reported as 0.484 ± 0.00135 E-score. With CGAATCCA the binding signal was 0.1647 ± 0.00129 E-score. Work on GACGATAC yielded a binding signal of 0.453 ± 0.00476 E-score. With AATATCCA the binding signal was 0.2955 ± 0.00224 E-score. GAACCCGA gave a binding signal of 0.19 ± 0.0702 E-score. AGATAGTC was tested, and the binding signal was 0.172 ± 0.0352 E-score. CCGATCCC was tested, and the binding signal was 0.412 ± 0.0499 E-score. With CCATATAG the binding signal was 0.211 ± 0.0217 E-score. For CATAAACC, the binding signal was 0.19 ± 0.0201 E-score. For ATCATTTC, the binding signal was 0.1962 ± 0.00187 E-score. For GATACAGC, the binding signal was 0.395 ± 0.00544 E-score. For GAATCCCC, the binding signal was 0.23 ± 0.0451 E-score. AACGGATA gave a binding signal of 0.421 ± 0.0091 E-score. In the case of GAAATACC, the binding signal is reported as 0.1851 ± 0.00123 E-score. In the case of AGCGGTAT, the binding signal is reported as 0.3428 ± 0.000445 E-score. GATATGAC gave a binding signal of 0.357 ± 0.048 E-score. For ATCGCGAT, the binding signal was 0.334 ± 0.0159 E-score. In the case of ATCAGACC, the binding signal is reported as 0.201 ± 0.00705 E-score. With CCGGCTAA the binding signal was 0.178 ± 0.0089 E-score. CTCCATCA showed a binding signal of 0.157 ± 0.0276 E-score. For ATCTATCC, the binding signal was 0.372 ± 0.0185 E-score. With AGGATAGG the binding signal was 0.306 ± 0.0312 E-score. GAGGGGTA gave a binding signal of 0.257 ± 0.0214 E-score. Sequence TCACATGA has a binding signal of 0.166 ± 0.0132 E-score. Work on ATGGGGTC yielded a binding signal of 0.168 ± 0.00238 E-score. AAACACCC gave a binding signal of 0.253 ± 0.0462 E-score. In the case of CTATCACC, the binding signal is reported as 0.35 ± 0.0258 E-score. In the case of GATACGAC, the binding signal is reported as 0.382 ± 0.0127 E-score. Sequence ATCTCGGG has a binding signal of 0.272 ± 0.0234 E-score. Work on GCTGATCC yielded a binding signal of 0.425 ± 0.0138 E-score. In the case of GATACGAA, the binding signal is reported as 0.335 ± 0.00345 E-score. Work on AGTATCGC yielded a binding signal of 0.435 ± 0.0231 E-score. With CACCGGTG the binding signal was 0.196 ± 0.0172 E-score. Work on AGGGATAG yielded a binding signal of 0.27 ± 0.0085 E-score. With AACACCCG the binding signal was 0.304 ± 0.00694 E-score. GATCAAAC showed a binding signal of 0.193 ± 0.0111 E-score. In the case of ATATATAA, the binding signal is reported as 0.298 ± 0.0548 E-score. GATCACCA was tested, and the binding signal was 0.334 ± 0.0295 E-score. Sequence GATCCTTA has a binding signal of 0.342 ± 0.021 E-score. In the case of GAGATCAC, the binding signal is reported as 0.368 ± 0.00856 E-score. Work on GAAGGATA yielded a binding signal of 0.268 ± 0.0478 E-score. In the case of ATCGGCAT, the binding signal is reported as 0.205 ± 0.0425 E-score. For GATATATA, the binding signal was 0.377 ± 0.0449 E-score. In the case of ATCTGTCC, the binding signal is reported as 0.29 ± 0.0606 E-score. Work on CCCTATCC yielded a binding signal of 0.359 ± 0.0609 E-score. Work on ATATCACA yielded a binding signal of 0.432 ± 0.0476 E-score. Work on ATGTATCC yielded a binding signal of 0.407 ± 0.00354 E-score. GTATATTA was tested, and the binding signal was 0.267 ± 0.0332 E-score. CGGATAAA was tested, and the binding signal was 0.275 ± 0.0785 E-score. GTGTTATA gave a binding signal of 0.219 ± 0.0623 E-score. ACTCATAT was tested, and the binding signal was 0.25 ± 0.0849 E-score. ACCCGTAT gave a binding signal of 0.391 ± 0.00477 E-score. CATATTAC gave a binding signal of 0.219 ± 0.0138 E-score. In the case of CCAGTATC, the binding signal is reported as 0.407 ± 0.0315 E-score. AGGATCAG gave a binding signal of 0.368 ± 0.0142 E-score. In the case of AGCGTATA, the binding signal is reported as 0.233 ± 0.0627 E-score. Sequence ATCGTGGG has a binding signal of 0.163 ± 0.0327 E-score. For CAATACTC, the binding signal was 0.297 ± 0.043 E-score. AGCGGGAT gave a binding signal of 0.289 ± 0.0282 E-score. CGATACAG gave a binding signal of 0.313 ± 0.044 E-score. With ACCATATC the binding signal was 0.418 ± 0.00875 E-score. Work on ATCCCCCG yielded a binding signal of 0.403 ± 0.00588 E-score. For TGATGCCA, the binding signal was 0.152 ± 0.025 E-score. Work on ATAGACAC yielded a binding signal of 0.285 ± 0.0262 E-score. ATGGTGTG gave a binding signal of 0.183 ± 0.0828 E-score. In the case of GGATGATA, the binding signal is reported as 0.443 ± 0.0105 E-score. ACACCTTG was tested, and the binding signal was 0.186 ± 0.0328 E-score. With ATATCGAG the binding signal was 0.335 ± 0.0302 E-score. Sequence ACACCATG has a binding signal of 0.306 ± 0.0191 E-score. ATACAGTC gave a binding signal of 0.163 ± 0.00378 E-score. CTATCTCA was tested, and the binding signal was 0.256 ± 0.0685 E-score. Work on GTGATCAC yielded a binding signal of 0.306 ± 0.0127 E-score. ATAACCCC showed a binding signal of 0.251 ± 0.0341 E-score. CGGATACG was tested, and the binding signal was 0.38745 ± 0.000205 E-score. Work on TAGCGATA yielded a binding signal of 0.3796 ± 0.0024 E-score. For CTTAATAC, the binding signal was 0.281 ± 0.0535 E-score. In the case of AACGATAT, the binding signal is reported as 0.408 ± 0.0444 E-score. With AATATACC the binding signal was 0.32 ± 0.0474 E-score. CGATCTGA showed a binding signal of 0.30169 ± 0.000148 E-score. Sequence CACGTATC has a binding signal of 0.433 ± 0.00889 E-score. ACACGGGC showed a binding signal of 0.179 ± 0.0209 E-score. Work on TATCCTAA yielded a binding signal of 0.238 ± 0.0642 E-score. Work on AGTATCTA yielded a binding signal of 0.347 ± 0.0371 E-score. Work on CCGTCTAC yielded a binding signal of 0.171 ± 0.0578 E-score. CGATACAC was tested, and the binding signal was 0.418 ± 0.0108 E-score. CGAATATC was tested, and the binding signal was 0.308 ± 0.00674 E-score. With ATTTATCC the binding signal was 0.198 ± 0.0661 E-score. Sequence CCGGCTCA has a binding signal of 0.256 ± 0.0189 E-score. With GTGTTAGA the binding signal was 0.214 ± 0.00425 E-score. ATATCGAC was tested, and the binding signal was 0.379 ± 0.00832 E-score. With AACAGTAT the binding signal was 0.196 ± 0.107 E-score. CGTGATCA gave a binding signal of 0.181 ± 0.00373 E-score. CTGGCATA gave a binding signal of 0.228 ± 0.0218 E-score. For GAAGTATA, the binding signal was 0.261 ± 0.108 E-score. For GGGTGTAA, the binding signal was 0.334 ± 0.00878 E-score. ATCTAGCC showed a binding signal of 0.18 ± 0.0214 E-score. Sequence TGGTGACA has a binding signal of 0.156 ± 0.0327 E-score. AGTATCCA showed a binding signal of 0.391 ± 0.00372 E-score. In the case of GCTATCAA, the binding signal is reported as 0.312 ± 0.0869 E-score. With CTGGAATC the binding signal was 0.158 ± 0.0574 E-score.
